# Reference: PubChem BioAssay (NCI)
# The panel holds about 83,000 compounds, 20% with a hit somewhere; the sample as a whole holds those more often.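 Each cell line was grown in a 96-well plate and treated with one concentration of compound for 48 hours. Values below 10 were considered active.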 Values without a mark were called inactive. Calls of active or inactive are those of the source.
# Legend:
# Assay in all cases: NCI-60 one-dose screen, 48 h (100 = growth as untreated, 0 = no growth, -100 = all killed)
# Conditions in all cases: 10 µM unless noted
# [1] = tested on: NCI-H23 lung
# [2] = tested on: NCI-H226 lung
# [3] = tested on: NCI-H322M lung
# [4] = tested on: HOP-62 NSCLC
# [5] = tested on: NCI-H460 lung
# [6] = tested on: HOP-92 NSCLC
# [7] = tested on: NCI-H522 lung
# [8] = tested on: A549/ATCC NSCLC
# [9] = tested on: 786-0 renal
# [10] = tested on: COLO 205 colon
Compound,growth [1],growth [2],growth [3],growth [4],growth [5],growth [6],growth [7],growth [8],growth [9],growth [10]
Cc1c2c(cc[n+]1Cc1ccccc1)c1ccc(OCc3ccccc3)cc1n2Cc1ccccc1,-12.2% (active),-12% (active),-26.9% (active),-70.9% (active),-87.5% (active),-67.9% (active),-47.1% (active),4.01% (active),-87.4% (active),-82.3% (active)
CC(C)(C)CC(C)(C)Nc1c(-c2ccc(C(F)(F)F)cc2)nc2cnccn12,82.4%,92.5%,103%,92.7%,89.5%,82.6%,67.4%,83.1%,-12.3% (active),96%
O=C(Cc1ccc(/C=C/C(=O)c2ncc[nH]2)cc1)Nc1ccc(C(F)(F)F)cc1,33.4%,78.9%,71.5%,25.8%,27.1%,70%,54.7%,30.8%,-43.1% (active),36.3%
Fc1ccc(-n2cc(COc3ncnc4sc5c(c34)CCCC5)nn2)cc1Cl,96.8%,94.4%,100%,96.3%,102%,109%,84%,98.4%,98.1%,109%
N#CSCC1CC(O)(c2ccccc2)C(c2ccccc2)C(c2ccc(F)cc2)O1 (stereo not given),7.22% (active),63.1%,60.4%,60.3%,25.2%,1.42% (active),25.2%,63.1%,3.08% (active),22.1%
COc1cccc2cc(-c3cc4ccccc4[nH]3)/c(=N/C(=S)Nc3ccc(C)cc3)oc12,67.9%,55.1%,80.1%,22%,51.1%,-6.31% (active),84.8%,79.9%,59%,99.4%
C/C(=C(/c1ccccc1)c1ccc(OCC(O)CN2CCOCC2)cc1)c1ccccc1 (stereo not given),101%,96.6%,95.4%,90.1%,92.6%,80.2%,73.3%,87.2%,67.1%,69.4%
NC(=O)c1ncn(C2OC(CO)C(O)C2O)n1 (stereo not given),89%,87.6%,86.5%,71.8%,104%,79%,79.6%,96.3%,91.6%,94.4%
COc1ccc(C2CC(c3cccc(Nc4ccncc4)c3)=NN2c2ccccc2)cc1 (stereo not given),82.8%,94.7%,68.2%,43.9%,-40.8% (active),47.6%,39.9%,39.9%,-4.64% (active),-55% (active)
O=C(Nc1sc2c(c1C(=O)O)CCCC2)c1cccc(C(F)(F)F)c1,90.1%,103%,95%,104%,78.5%,79.2%,78.7%,85.3%,94%,113%
COc1cccc(-c2nc3occn3c2-c2ccnc(NCCCNS(=O)(=O)c3cccc(F)c3)n2)c1,89.7%,62.2%,107%,108%,82.6%,91.9%,74.9%,97.4%,103%,45.5%
CCN(CC)CCOC(COc1cc(C)cc(C)c1)COc1cc(C)cc(C)c1,37.9%,54.4%,48.7%,54.3%,9.62% (active),22.7%,35.4%,47.8%,44.9%,-15.8% (active)
COc1cc2nc(-c3ccc(C(F)(F)F)cc3)cc(OCCN3CCCC3)c2cc1OC,80.9%,82.7%,88.9%,83.6%,68.1%,60.7%,95.7%,93.5%,76.4%,77.9%
